Source: PubChem BioAssay (National Center for Advancing Translational Sciences (NCATS))
VACV Venus inh: qHTS for Stage-Specific Inhibitors of Vaccinia Orthopoxvirus: Venus Reporter Primary qHTS; Vaccinia virus Venus reporter expression, fluorescence; Potency, µM (doses to about 36.5 µM), usual class: inhibitors; hit rate 0.46% among 330,000; AID 720580, 2013; calls by dose curve; tested in A549 cells; further: nearly all actives have a fitted effect of over 30% in size
HCMV inh: qHTS Assay for inhibitors of the human cytomegalovirus (HCMV). hit rate 4.5% among 410,000. activity change, negative = inhibition, % at 57.5 µM. HFF cells, HCMV-luciferase reporter, 72 h; active compounds read low; in the data active means activity change below about -60%; inconclusive means no clear call, values can overlap the other calls; inactive means above about -39%
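Human foreskin fibroblasts infected with luciferase-reporter HCMV at MOI 1 PFU/cell, compounds at two doses. Luciferase measured 72 h post infection; normalized to buffer-only basal and Salinomycin (10uM) controls.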
HCV inhibitor: qHTS Assay for Inhibitors of Hepatitis C Virus (HCV); Huh7.5.1 HCVcc-Cre infection, luciferase reporter, 44 h; Potency, µM (highest dose often 41.8 µM), hits mostly inhibitors; hit rate 3.4% among 340,000; active means well fitted inhibition curve with a large enough effect; inconclusive means small, poorly fitted or top-dose-only effect, or another doubt; inactive means no such curve, though single readings can be large or run the other way
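Infectious HCVcc-Cre (~0.5 moi) was added to cells just after compound, with cells seeded 4 h earlier at 1,000 per well. Luciferase activity after 44 h culture reported infection; substrate was incubated 15 min at room temperature before reading.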
MARV entry inh: qHTS for inhibitors of binding or entry into cells for Marburg Virus; hit rate 1.8% among 300,000; Marburg virus pseudotyped entry inhibition, cell reporter; Potency, µM (series often up to 37.8 µM), actives largely listed as inhibitors; calls by dose curve; tested in HEK293 cells
LASV entry inh: qHTS for Inhibitors of binding or entry into cells for Lassa Virus | Lassa virus pseudotype entry inhibition, cell reporter | Potency, µM (top dose mostly 37.9 µM), actives largely listed as inhibitors | hit rate 1.2% among 300,000; calls by dose curve; tested in HEK293 cells; further: nearly all actives have a fitted effect of over 50% in size
Vaccinia mCherry: qHTS for Stage-Specific Inhibitors of Vaccinia Orthopoxvirus: mCherry Reporter Primary qHTS; Potency, µM (highest dose often 36.5 µM), most hits filed as inhibitors; Vaccinia virus mCherry reporter infection, fluorescence; AID 720579, 2013; hit rate 0.63% among 310,000; calls by dose curve; tested in A549 cells; further: nearly all actives have a fitted effect of over 35% in size
Large screens that a line does not name were inactive. The list is not random: actives were taken first. Their share in the collection is about 7.8%.

O=C(NNc1c(Cl)cc(Cl)cc1Cl)c1cccc([N+](=O)[O-])c1	HCV inhibitor 10µM
CCOC(=O)c1sc(NC(=O)c2nc(SC)ncc2Cl)c(C(=O)OCC)c1C	none (no result: HCV inhibitor)
CCCN1CCN(c2ncnc3scc(C4COc5ccccc5O4)c23)CC1 (centres undefined)	HCV inhibitor inconclusive, MARV entry inh inconclusive, LASV entry inh inconclusive
CC(C)n1cnc2c(NCc3ccccc3)cc(N[C@H](C)CO)cc21	VACV Venus inh 14µM, HCV inhibitor inconclusive, Vaccinia mCherry inconclusive (no result: HCMV inh, MARV entry inh, LASV entry inh)
O=C(Nc1cccc(S(=O)(=O)N2CCCCCC2)c1)c1cncc(Br)c1	HCV inhibitor 11.2µM, MARV entry inh inconclusive, LASV entry inh inconclusive, Vaccinia mCherry inconclusive
COc1ccccc1CNC(=O)COC(=O)Cc1c(Cl)cccc1Cl	none (no result: VACV Venus inh, MARV entry inh, LASV entry inh, Vaccinia mCherry)
CCC(OCC(O)CN1CCN(CCN2C(=O)c3cccc4cccc(c34)C2=O)CC1)c1ccccc1 (centres undefined)	VACV Venus inh inconclusive, HCMV inh inconclusive, HCV inhibitor 7.9µM, MARV entry inh inconclusive, LASV entry inh inconclusive, Vaccinia mCherry inconclusive
CCOC(=O)N1CCN(C(=O)CCN2C(=O)COc3ccccc32)CC1	HCMV inh -61.5
Cc1cc(N2CC(C)OC(C)C2)nc2ccccc12 (centres undefined)	HCMV inh -80.4, HCV inhibitor inconclusive
Cc1ccc2c(c1)c(=O)c1ccccc1n2CCCC(=O)Nc1ccc(C)c(F)c1	VACV Venus inh inconclusive, HCMV inh -74, LASV entry inh inconclusive, Vaccinia mCherry inconclusive (no result: HCV inhibitor, MARV entry inh)
CC1CN(S(=O)(=O)c2cccc(C(=O)Nc3ccccc3N3CCCC3)c2)CC(C)O1 (centres undefined)	HCV inhibitor 32µM, MARV entry inh inconclusive, LASV entry inh inconclusive
c1cc2ccc3ccc(CN4CCOCC4)c4ccc(c1)c2c34	HCV inhibitor 10µM
CCSc1ccc2nnc(-c3cccc(F)c3)n2n1	HCMV inh -64, HCV inhibitor inconclusive (no result: VACV Venus inh, Vaccinia mCherry)
CSc1nc2ccsc2c(=O)n1-c1ccccc1	none
COc1cc2c(cc1NC(=O)c1ccc(C(C)(C)C)cc1)CCCC2	HCMV inh -90, HCV inhibitor inconclusive, MARV entry inh 4.5µM, LASV entry inh 1.4µM, Vaccinia mCherry 10µM
C#Cc1cccc(C(=O)N(Cc2cccnc2)CC2CCCN(C3CCCCC3)C2)c1 (centres undefined)	HCMV inh -63 (no result: HCV inhibitor, MARV entry inh, LASV entry inh)
CCOC(=O)c1ccccc1NC(=O)N1CCOc2ccc(Cl)cc21	HCMV inh -61 (no result: HCV inhibitor, MARV entry inh)
CCOC(=O)N1CCN(c2c(-c3ccccc3)c3cc(Cl)ccc3[nH]c2=O)CC1	LASV entry inh inconclusive
CCOc1ccc(CCNC(=O)CCc2c(C)nc3cc(-c4ccccc4OC)nn3c2C)cc1	MARV entry inh inconclusive, LASV entry inh inconclusive (no result: HCV inhibitor)
CCN(C[C@H]1N[C@@](Cc2ccccc2)(C(=O)OC)[C@H]2C(=O)N(C)C(=O)[C@@H]12)S(=O)(=O)c1ccc(-c2ccccc2)cc1	HCV inhibitor 18µM (no result: MARV entry inh, LASV entry inh)
O=C(CNC(=O)c1ccco1)N/N=C/c1cc(Br)ccc1O	VACV Venus inh inconclusive, HCV inhibitor inconclusive, MARV entry inh 2µM, Vaccinia mCherry inconclusive (no result: LASV entry inh)
CCN(CC(=O)Nc1ccccc1C(F)(F)F)C(=O)Cc1ccccc1	none
COc1cc(C(NC(=O)C(F)(F)F)c2cc3ccccc3o2)cc(OC)c1OC (centres undefined)	LASV entry inh inconclusive (no result: VACV Venus inh, HCMV inh, HCV inhibitor, Vaccinia mCherry)
Cc1ccc(C(=O)N(Cc2cc3cc4c(cc3nc2N2CCOCC2)CCC4)CC2CCCO2)cc1 (centres undefined)	none (no result: HCMV inh, HCV inhibitor, MARV entry inh, LASV entry inh)
CC(=O)c1ccc(NS(=O)(=O)c2ccc(N/C=C/C(=O)c3ccc(F)cc3)cc2)cc1	none (no result: VACV Venus inh, MARV entry inh, LASV entry inh, Vaccinia mCherry)
COc1cccc(CNC(=O)c2ccc(Cn3c(SCc4ccccc4)nc4cccnc43)cc2)c1	LASV entry inh inconclusive (no result: HCV inhibitor, MARV entry inh)
CCOC(=O)Cc1ncccc1C(=O)Nc1ccc(Oc2ccccc2)cc1	HCMV inh -98, MARV entry inh inconclusive
CCCn1c2c(c(O)c(C(=O)NCCCN(CC)CC)c1=O)CCCC2	HCV inhibitor inconclusive, MARV entry inh 10µM
CCCOc1ccc(N2C(=O)C[C@@H](N(Cc3ccc(S(N)(=O)=O)cc3)C(=O)CC)C2=O)cc1	none (no result: VACV Venus inh, HCMV inh, HCV inhibitor, LASV entry inh, Vaccinia mCherry)
CCn1c(C)c(C(C)=O)c(N2CCN(c3ccccc3)CC2)nc1=S	none (no result: Vaccinia mCherry)
COc1cccc(CN2C(=O)C(C)N(C(=O)c3c(F)cccc3F)c3ccccc32)c1 (centres undefined)	HCMV inh -83, HCV inhibitor 10µM (no result: VACV Venus inh, MARV entry inh, LASV entry inh, Vaccinia mCherry)
C/C(CC1CC(C)(C)OC1=O)=N\NC(N)=S (centres undefined)	HCMV inh inconclusive
N#CC1C=Cc2c(ccc3ccccc23)N1C(=O)c1ccccc1 (centres undefined)	VACV Venus inh inconclusive, HCMV inh -83, MARV entry inh inconclusive, LASV entry inh inconclusive, Vaccinia mCherry inconclusive
CCC(=NCc1ccco1)c1c(O)n(-c2ccccc2)c(=O)[nH]c1=O	LASV entry inh inconclusive (no result: Vaccinia mCherry)
Cn1c(=S)oc2ccccc21	none
COc1ccccc1/C=C/C=N/n1c(-c2ccc(C)cc2)n[nH]c1=S	MARV entry inh inconclusive, LASV entry inh 3.66µM
CCOC(=O)c1cnc2c(OC)cccc2c1N1CCN(c2ccccn2)CC1	HCMV inh -69, HCV inhibitor inconclusive, MARV entry inh 11µM, LASV entry inh inconclusive
CCOC(=O)c1c(-c2ccccc2)oc2ccc(N(C(C)=O)S(=O)(=O)c3ccccc3)cc12	none (no result: HCV inhibitor)
O=C(NCc1ccccc1)C(c1ccc(-c2ccccc2)cc1)N1CCN(C(=O)C2CCCO2)CC1 (centres undefined)	VACV Venus inh inconclusive, HCMV inh inconclusive, Vaccinia mCherry 2.8µM (no result: HCV inhibitor, MARV entry inh, LASV entry inh)
CCOc1ccccc1C1NC(=O)NC(C)=C1C(=O)OC1CCCC1C (centres undefined)	HCMV inh -68, MARV entry inh inconclusive, LASV entry inh inconclusive (no result: Vaccinia mCherry)
CC(=O)C1=C(C)OC(N)=C(C#N)C1c1cc2cccc(C)c2nc1Cl (centres undefined)	none (no result: VACV Venus inh, Vaccinia mCherry)
